# Measured values reported in PubChem BioAssay AID1490 (National Center for Advancing Translational Sciences (NCATS), 2009).
# “And” between values parts separate entries of the source, which are not always exact repeats. Equal values may be shown once. About 11,000 (3.5%) of roughly 310,000 compounds were called active. Another 4% or so got no clear call; they are omitted. For the sample, actives were picked, then their nearest neighbours and some compounds at random. Where a structure was tested more than once in an assay, its records may differ in their call. Values without a mark were called inactive. Calls follow the shape of the dose curve; as a rule, active = well fitted inhibition curve with a large enough effect; inconclusive = small, poorly fitted or top-dose-only effect, or another doubt; inactive = no such curve, though single readings can be large or run the other way.
# Target: 4'-phosphopantetheinyl transferase ffp (Bacillus subtilis) (UniProt Q9F4F7)
# Assay: qHTS Assay for Inhibitors of Bacillus subtilis Sfp phosphopantetheinyl transferase (PPTase);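 also: the enzyme is Sfp with the accession as filed and its product quenches rhodamine fluorescence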;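 as to largest response in the series, negative = inhibition: 0% = enzyme reaction without inhibitor and -100% = no enzyme wells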
# Conditions: Biochemical Sfp PPTase activity
# Excerpt: Assay Submitter: Michael Burkart, University of California, San Diego
# Screening Center PI: Austin, C.P.
# Screening Center: NIH Chemical Genomics Center [NCGC]
# The covalent attachment of a phosphopantetheinyl (4'-PP) arm to a variety of synthases and other proteins is a key posttranslational protein modification. The 4'-PP is installed on the proteins post-translationally from coenzyme A (CoA) on a conserved serine residue by action of phosphopantetheinyl transferase (PPTase) enzymes. Phosphopantetheinylation is essential for synthase activity, and removal of the PPTase gene precludes natural product synthesis in microorganisms, or in the case of fatty acid biosynthesis, renders the organism unviable. PPTase enzymes belong to a distinct structural superfamily. Within bacteria, these enzymes are grouped into two classes based upon primary structure, the AcpS-Type and Sfp-Type PPTases.
# Sfp-type PPTases, corresponding to an activator of surfactin production in Bacillus subtilis, are responsible for modifying type I polyketide and nonribosomal peptide synthases of prokaryotes. Sfp-type PPTases are responsible for the activation of a variety of pathogen-associated virulence factors. Among these compounds are toxins such as mycolactone from Mycobacterium ulcerans, siderophores such as vibriobactin from Vibrio cholerae or mycobactin from Mycobacterium tuberculosis, as well as the mycolic acids which form the waxy cell wall of Mycobacteria. The biosyntheses of these natural products are considered attractive targets for drug design.
# In search of small molecule Sfp-PPTase inhibitors, a fluorescence quenching assay was developed for detection of Bacillus subtilis Sfp-PPTase enzymatic activity in a miniaturized high-throughput format. The consensus ybbr acceptor peptide […] was N-terminally labeled with Black Hole Quencher-2 (BHQ-2) and used in combination with rhodamine-labeled coenzyme A as a co-substrate.
# Inhibition of Sfp-PPTase was detected by recording the fluorescence intensity change over a 30-minute reaction period at a 525 nm excitation and 598 nm emission. Reagents were supplied by Michael Burkart and Timothy Foley, University of California at San Diego.
# This BioAssay deposition is for validation of the developed Sfp-PPtase assay.
# Assay Buffer: 50 mM Hepes-Na pH 7.6, 10 mM MgCl2, 0.01% Nonidet P-40, and 0.01% BSA.
# 3 uL of Sfp-PPTase enzyme (final concentration 15 nM) and 1 uL of substrate mixture (final concentration for rhodamine-CoA and BHQ-2-YbbR 5 uM and 12.5 uM, respectively) dispensed in columns 1, 2, 5 - 48. Columns 1 and 2 used to generate neutral control (uninhibited reaction)
# Three uL of reagents, consisting of buffer (in columns 3 and 4 as negative control) and Sfp-PPTase (in columns 1, 2, 5 - 48) were dispensed into 1,536-well Greiner black solid bottom plate. Compounds (23 nL) were transferred via Kalypsys pintool equipped with 1,536-pin array. The plate was incubated for 15 min at room temperature, followed by the addition of 1 uL substrate to start the reaction. The plate was then centrifuged at 1000 rpm for 15 seconds, and the fluorescence intensity recorded on a ViewLux High-throughput CCD imager (Perkin-Elmer) using standard BODIPY optics (525 nm excitation and 598 nm emission). The plate was then incubated for 30 minutes, and a second read on the ViewLux was performed. The fluorescence intensity difference over the 30-minute period was used to calculate the respective reaction rate for each well.
# Potency is read from the fitted curve at half-maximal effect.
Compound,"largest response in the series, negative = inhibition",Potency
O=C(NCc1ccccc1)C(c1ccco1)N(C(=O)c1csnn1)c1ccccc1F (stereo not given),11.4%,–
CSc1sc(C(=O)NC(=O)NCc2cccnc2)c(C)c1-c1ccon1,9.79%,–
Cc1cccc(C(=O)OC(C)CN2CCCC2)c1 (stereo not given),6.65%,–
Cc1cc(C)cc(N(CC(=O)NCCSCc2ccco2)S(C)(=O)=O)c1,9.95%,–
Cn1cc(-c2nc3cnc(N4CCNCC4)nc3n(CCC#N)c2=O)c2ccccc21,-19.5%,–
Cc1ccc(-c2nc3ccccc3[nH]c2=O)cc1,9.46%,–
O=C(O)c1cccc(S(=O)(=O)Nc2ccc(O)cc2Sc2nc3ccccc3s2)c1,-29.2%,–
O=S(=O)(Nc1ccc2cn[nH]c2c1)c1ccccc1,14.6%,–
C=CCn1c(=S)[nH]c2nc3c(cc2c1=O)COC(C)(C)C3,-7.89%,–
Cc1ccccc1-c1nc(CS(=O)(=O)CC(=O)NC(C)c2ccccc2)c(C)o1 (stereo not given),1.96%,–
Cc1cccc(N2C(=O)c3ccc(C(=O)Nc4cccc(C(=O)O)c4)cc3C2=O)c1,8.86%,–
CC1=C(C(=O)NC2CC(C)(C)Cc3c2cnn3-c2ccc(C)cc2)OCCO1 (stereo not given),15.5%,–
Cc1cccc(NC(=O)CSCC(=O)Nc2nnc(C3CC3)s2)c1,-4.58%,–
CCCCc1nnc(NC(=O)CSc2nc(C)cc(=O)[nH]2)s1,9.76%,–
CCc1ccccc1NC(=O)[C@@H]1CCC(=O)N1C1OC(=O)c2c1ccc(OC)c2OC (stereo not given in full),9.06%,–
CCOC(=O)c1c(NC(=S)NC)sc2c1CCCC2,7.02%,–
CC(C)N(C(=O)Cn1cc(S(=O)(=O)CC(=O)N2CCOCC2)c2ccccc21)C(C)C,4.5%,–
COc1ccc2c(c1)O[C@@H](c1ccc3c(c1)OCO3)[C@H](OC(=O)NCc1ccco1)C2=O,1.2%,–
S=c1[nH]nc(-c2cccs2)n1/N=C/c1cn(-c2ccccc2)nc1-c1ccc(Cl)cc1,-17.4%,–
O/N=C(\C[n+]1ccccc1)c1ccc(Br)cc1,-2.63%,–
CCOC(=O)c1csc(CCNC(=O)c2oc3c(Cl)cc(C)cc3c2C)n1,-19.2%,–
N=c1c2c(-c3ccccc3)c(-c3ccccc3)oc2ncn1Cc1ccco1,-5.12%,–
COc1ccc(/C=C(/NC(=O)c2ccco2)C(=O)Nc2ccc(C(C)=O)cc2)cc1,0.26%,–
N#Cc1ccsc1NC(=O)CN1CCCCC1,–,89.1 µM (active)

Compound,"largest response in the series, negative = inhibition",Potency
Cc1cc(=O)[nH]c(N/N=C/c2c(C)nn(-c3ccccc3Cl)c2Cl)n1,-9.72%,–
Cc1ccc(N2CCN(C(=O)c3cccs3)CC2)c(C)c1,-4.64%,–
CCc1c(C)c2ccc(OC3CCCCC3=O)cc2oc1=O (stereo not given),-0.0226%,–
COc1ccc(C(=O)n2nc(C)c(Br)c2C)cc1OC,16.8%,–
Cc1ccc(C(C)(C)C)c(OCCCCN2CCCC2)c1,-28.7%,–
Oc1ccc(-c2[nH]ncc2-c2nc3ccccc3s2)c(O)c1,2.93%,–
O=C(NC(=S)Nc1ccc(S(=O)(=O)N2CCOCC2)cc1)c1ccccc1[N+](=O)[O-],-9.64%,–
Cc1ccc(S(=O)(=O)N(Cc2ccccc2)c2ccccn2)cc1[N+](=O)[O-],11.4%,–
COC(=O)c1c(-c2ccc(C)cc2)csc1N,–,44.7 µM (active)
CCCCc1nc(SCC(=O)Nc2nnc(C(C)C)s2)n[nH]1,2.56%,–
O=C(NC(=S)Nc1ccccc1C(=O)O)c1ccc(-c2ccc(Br)cc2)o1,–,31.6 µM (active)
O=C(CN1CCCCCC1)Nc1ccc(Br)cc1[N+](=O)[O-],-3.46%,–
CC(=O)c1cccc(NC(=O)C2CCN(C(=O)c3ccccc3Cl)CC2)c1,-3.58%,–
OCC(CO)NC1C[C@](O)(CO)[C@@H](O)[C@H](O)[C@H]1O (stereo not given in full),7.78%,–
CCN1/C(=C/C(=S)Nc2ccccc2)Sc2ccccc21,–,14.1 µM (active)
CCc1nn(CCCC(=O)Nc2ccc(C)c(C)c2)c(=O)c2cc3occc3n12,5.57%,–
Cc1ccc(OCC(=O)NC(C)c2ccccc2)cc1C (stereo not given),-3.78%,–
Cn1c(CSCC(=O)Nc2ccccc2)nnc1SCc1ccccc1,-1.75%,–
CC(Sc1nnnn1C1CCCCC1)C(=O)O (stereo not given),0.844%,–
COC(=O)C(C(=O)OC)[C@@H]1CCCC(=O)C1,-0.107%,–
S=c1[nH]nc(COc2ccccc2)n1-c1ccccc1,21.2%,–
COc1ccc(C(=O)NC(C)Cn2nc(C)cc2C)cc1OC1CCN(C(C)=O)CC1 (stereo not given),12.4%,–
Cc1oc2c(F)c(F)c(F)c(F)c2c1S(=O)(=O)Nc1cccc(C(F)(F)F)c1,11.3%,–
CCOC(=O)C(=O)C1C(=O)Nc2ccccc21 (stereo not given),–,25.1 µM (active)

Compound,"largest response in the series, negative = inhibition",Potency
O=C(CN1CCCC1)Nc1sc2c(c1C(=O)Nc1ccccc1)CCCC2,-1.37%,–
Cc1ccc(-c2csc(NC3OC(=O)c4ccccc43)n2)cc1 (stereo not given),7.08%,–
CCOc1ccccc1NC(=O)Cc1cccs1,13.9%,–
CC(C)CCN1NC2(CCC(C)CC2)NC1=S (stereo not given),–,79.4 µM (active)
CCc1cc(=O)oc2c(C)c(OCC(=O)N3CC[C@@]4(O)CCCC[C@H]4C3)ccc12,6.44%,–
Oc1c(C(c2ccco2)N2CCC3(CC2)OCCO3)sc2ncnn12 (stereo not given),–,28.2 µM (active)
Cc1cnc(CNc2ncncc2-c2ccccc2Cl)cn1,–,79.4 µM (active)
Cc1cc(C)c(C#N)c(Nc2cccc(Br)c2)n1,6.8%,–
O=C(c1ccc(S(=O)(=O)c2ccccc2)cc1)N1CCCCCC1,-3.64%,–
CCOC(=O)c1c(C)nc(-c2ccccc2)nc1NC(=O)C(C)C,-3.48%,–
COc1ncnc2c1N=C1CC(C)(C)CC(N)=C1S2,–,44.7 µM (active)
COc1cccc(Cn2cc(/C=N/NC(=O)c3cc(O)cc(O)c3)c3ccccc32)c1,-18.5%,–
COc1ccc(Cc2nc(-c3ccccn3)no2)cc1OC,–,79.4 µM (active)
COC(=O)C1CCN(C(=O)c2ccc3oc(Cc4ccc(Cl)cc4)nc3c2)CC1,16.5%,–
CCCc1cc(=S)n2c([nH]c3ccccc32)c1C#N,–,56.2 µM (active)
CNC(=S)N/N=C/c1ccc(N2CCOCC2)s1,–,8.91 µM (active)
Cn1c(SCC(=O)c2ccc(F)cc2)nnc1-c1ccccn1,-4.04%,–
CS(=O)(=O)N(Cc1ccc(Cl)cc1)c1ccc(C(=O)NCCSCc2ccco2)cc1,22.6%,–
O=C(NCCc1ccccc1)c1ccc2c(c1)N(Cc1ccccc1)CCS2,5.03%,–
Cc1ccc(NS(=O)(=O)c2ccc(C)c(NC(=O)COc3ccc4ccccc4c3)c2)c(C)c1,-28.6%,–
COc1ccc(NS(=O)(=O)c2cc3c(cc2C)N(C(C)=O)CCO3)cc1,15.7%,–
O=C(Nc1ccccc1Cl)/C(Cl)=C(\Cl)S(=O)c1ccccc1 (stereo not given),–,6.31 µM (active)
CC(C)OCCCNC(=O)CN1C(=O)/C(=C/c2ccccc2F)Oc2ccccc21,-3.78%,–
CCCCS(=O)(=O)N1C2=NC(C(=O)OC)=C(C(=O)OC)[C@@H]3N(Cc4ccccc4)c4ccccc4[C@]23C[C@H]1C(=O)OC,-16%,–

Compound,"largest response in the series, negative = inhibition",Potency
COc1ccc(-c2csc(Cc3nc(O)cs3)n2)cc1,-23.9%,–
COc1ccccc1OCCNCC(O)COc1cccc2[nH]c3ccccc3c12 (stereo not given),-10.5% and 8.7% and -18.4%,50.1 µM (active)
CCn1c(COc2ccccc2)nnc1SCC(=O)NCc1ccco1,21.1%,–
Cn1c(SCC(=O)N2CCCC2)nnc1-c1ccc2c(c1)OCO2,8.6%,–
CC1(C(=O)NNC(=S)NCC2CCCO2)CC1(Cl)Cl (stereo not given),17.2%,–
CCNC(=S)Nc1ccc(OC(F)(F)F)cc1,14.8%,–
O=C(CCc1nnc(Cc2ccc3c(c2)OCO3)o1)NCCc1ccccc1Cl,-0.572%,–
O=C(NNC(=S)NCCCN1CCOCC1)c1ccncc1,–,28.2 µM (active)
COc1ccc(C(=O)Nc2c(Cl)cc(Cl)cc2C(=O)N2CCC(C)CC2)cc1,11.9%,–
CC1=C(C)CC2C(=O)N(c3cccc4ccccc34)C(=O)C2C1 (stereo not given),–,39.8 µM (active)
Cc1ccc(C2CC2C(=O)NN)cc1 (stereo not given),6.91%,–
Cc1cccc(CSc2nc3c(c(=O)n2C)SCC3)c1,–,50.1 µM (active)
CCCCC(c1nnnn1CS(=O)(=O)c1ccc(C)cc1)N1CCC(C(N)=O)CC1 (stereo not given),13.9%,–
c1ccc(-c2ccccc2OCCN2CCCCC2)cc1,-19%,–
CCOc1ccc(S(=O)(=O)Nc2ccc(OC)nc2)cc1,11.7%,–
CSc1nc2sc3c(c2c(=O)[nH]1)CCc1ccccc1-3,2.54%,–
CCOC(=O)CSc1nc(C)c(Oc2ccc(Cl)cc2Cl)c(=O)[nH]1,11.2%,–
CC(NCCc1ccc(S(N)(=O)=O)cc1)C(=O)NCc1ccccc1 (stereo not given),4.54%,–
O=C1CSC(=S)N1c1ccc(O)cc1,-9.51%,–
CCc1c(C)[nH]c(=S)c(C#N)c1C,–,12.6 µM (active)
C#CCOc1ccccc1/C=C1/C(=O)ON=C1C,–,50.1 µM (active)
O=C(Cn1cc(/C=N/NC(=O)c2cccc(C(F)(F)F)c2)c2ccccc21)Nc1ccc(F)cc1,–,20 µM (active)
